Assay in all cases: DAPPL (digital affinity profiling via proximity ligation, sequencing); 10 mM Tris-HCl pH 7.5, 50 mM NaCl, 1 mM DTT, 4% glycerol, room temperature, 30 min; GST-TFs on glutathione beads, 16-mer random dsDNA library, 0.1% formaldehyde crosslink after washing; high values mean tight binding
One experiment addresses T1, FLI1 (Homo sapiens, UniProt Q01543 1-452).
T1 sequence: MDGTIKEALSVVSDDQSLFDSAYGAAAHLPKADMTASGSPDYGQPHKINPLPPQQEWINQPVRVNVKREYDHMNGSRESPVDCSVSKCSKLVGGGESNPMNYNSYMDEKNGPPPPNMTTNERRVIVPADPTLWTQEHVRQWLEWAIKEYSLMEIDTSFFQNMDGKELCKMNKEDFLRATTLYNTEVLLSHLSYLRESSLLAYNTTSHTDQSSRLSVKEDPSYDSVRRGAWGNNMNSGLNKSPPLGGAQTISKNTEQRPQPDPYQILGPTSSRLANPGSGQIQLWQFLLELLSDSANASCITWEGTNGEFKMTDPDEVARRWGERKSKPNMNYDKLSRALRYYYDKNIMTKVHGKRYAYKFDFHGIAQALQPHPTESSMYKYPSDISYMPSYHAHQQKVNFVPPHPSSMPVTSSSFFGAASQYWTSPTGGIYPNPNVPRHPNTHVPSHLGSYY
The note with it: protein: recombinant; tags: N-terminal GST; dsDNA, one strand shown. A digest of the protocol:
(§1)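 Beads coated with glutathione captured GST-fused human transcription factors that had been expressed in yeast, and the factors were then given DNA barcodes and pooled with a tag-only sample. The pools were incubated with 200 nmole of a random double-stranded 16-mer DNA library in Tris/NaCl/DTT/glycerol buffer for 30 min at room temperature, washed, crosslinked with 0.1% formaldehyde and proximity-ligated with BsaI/T4 ligase at 37 °C for 1 h. PCR amplification and Illumina NextSeq500 sequencing came last. Binding signal is each hexamer's read frequency for a factor divided by its frequency for the tag-only sample.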

The target in another experiment is T2, GABPA (Homo sapiens, UniProt Q06546 1-454).
T2 sequence: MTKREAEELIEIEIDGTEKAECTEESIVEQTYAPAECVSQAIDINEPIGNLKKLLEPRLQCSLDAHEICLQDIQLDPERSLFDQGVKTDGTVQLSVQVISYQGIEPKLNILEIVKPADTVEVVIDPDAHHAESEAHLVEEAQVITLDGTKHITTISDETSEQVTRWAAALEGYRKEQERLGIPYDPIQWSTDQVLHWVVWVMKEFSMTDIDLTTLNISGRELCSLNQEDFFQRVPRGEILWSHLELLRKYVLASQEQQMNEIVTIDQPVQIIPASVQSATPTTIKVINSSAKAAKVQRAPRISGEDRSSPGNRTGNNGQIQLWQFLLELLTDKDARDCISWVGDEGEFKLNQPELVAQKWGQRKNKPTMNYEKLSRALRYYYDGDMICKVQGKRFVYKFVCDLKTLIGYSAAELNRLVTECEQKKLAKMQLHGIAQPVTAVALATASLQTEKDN
Conditions: protein: recombinant; tags: N-terminal GST; dsDNA, one strand shown. An outline of the steps:
as §1

The next experiment deals with T3, ERG (Homo sapiens, UniProt P11308 1-479).
T3 sequence: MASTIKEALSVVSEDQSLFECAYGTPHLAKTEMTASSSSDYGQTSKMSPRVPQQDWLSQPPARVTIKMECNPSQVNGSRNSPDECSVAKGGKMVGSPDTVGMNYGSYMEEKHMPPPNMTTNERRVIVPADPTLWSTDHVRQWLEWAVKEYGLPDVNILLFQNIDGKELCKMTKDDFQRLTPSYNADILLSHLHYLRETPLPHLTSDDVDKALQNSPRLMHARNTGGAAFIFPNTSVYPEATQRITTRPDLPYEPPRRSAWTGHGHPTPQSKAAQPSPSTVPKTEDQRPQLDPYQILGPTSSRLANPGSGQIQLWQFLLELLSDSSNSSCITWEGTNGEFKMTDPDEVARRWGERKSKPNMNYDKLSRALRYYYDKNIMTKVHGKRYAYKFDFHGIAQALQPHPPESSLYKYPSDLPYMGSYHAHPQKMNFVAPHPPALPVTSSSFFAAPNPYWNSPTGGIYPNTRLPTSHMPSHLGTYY
Conditions: protein: recombinant; tags: N-terminal GST; dsDNA, one strand shown. A digest of the protocol: as §1

The next experiment has as its target ELF1 (Homo sapiens, UniProt P32519 1-619). Conditions: protein: recombinant; tags: N-terminal GST; dsDNA, one strand shown. A digest of the protocol: as §1
The next experiment has as its target T4, EHF (Homo sapiens, UniProt Q9NZC4 1-300).
T4 sequence: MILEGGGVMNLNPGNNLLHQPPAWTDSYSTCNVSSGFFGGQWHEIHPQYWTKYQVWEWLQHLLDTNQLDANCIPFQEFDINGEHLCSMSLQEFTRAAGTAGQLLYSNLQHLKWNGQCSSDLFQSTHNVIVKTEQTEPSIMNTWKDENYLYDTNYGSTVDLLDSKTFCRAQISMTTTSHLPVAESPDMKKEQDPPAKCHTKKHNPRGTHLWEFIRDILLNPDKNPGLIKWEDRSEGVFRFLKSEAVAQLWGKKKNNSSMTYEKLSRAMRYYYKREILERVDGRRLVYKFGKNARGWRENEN
The note with it: protein: recombinant; tags: N-terminal GST; dsDNA, one strand shown. A digest of the protocol: as §1

Another experiment has as its target SPI1 (Homo sapiens, UniProt P17947 1-270). The note with it: protein: recombinant; tags: N-terminal GST; dsDNA, one strand shown. An outline of the steps: as §1
The target of the next experiment is SPIB (Homo sapiens, UniProt Q01892 1-262). The note with it: protein: recombinant; tags: N-terminal GST; dsDNA, one strand shown. A digest of the protocol: as §1
SPIB, sequence (Q01892 whole entry): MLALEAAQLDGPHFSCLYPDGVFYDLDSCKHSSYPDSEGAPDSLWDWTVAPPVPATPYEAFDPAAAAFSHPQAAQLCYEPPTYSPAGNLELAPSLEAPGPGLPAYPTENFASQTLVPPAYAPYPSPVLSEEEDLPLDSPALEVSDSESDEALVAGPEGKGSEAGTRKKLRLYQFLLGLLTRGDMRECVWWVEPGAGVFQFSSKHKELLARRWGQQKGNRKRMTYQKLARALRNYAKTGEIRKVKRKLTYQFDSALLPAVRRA
The target of another experiment is T5, FEV (Homo sapiens, UniProt Q99581 1-238).
T5 sequence: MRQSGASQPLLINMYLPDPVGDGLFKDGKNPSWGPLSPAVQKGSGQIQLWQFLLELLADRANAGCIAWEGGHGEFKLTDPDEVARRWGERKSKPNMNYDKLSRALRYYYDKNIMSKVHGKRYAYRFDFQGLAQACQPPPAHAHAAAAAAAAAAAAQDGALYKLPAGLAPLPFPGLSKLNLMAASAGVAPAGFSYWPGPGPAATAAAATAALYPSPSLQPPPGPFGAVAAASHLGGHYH
Conditions: protein: recombinant; tags: N-terminal GST; dsDNA, one strand shown. An outline of the steps: as §1

The target in the next experiment is ETV5 (Homo sapiens, UniProt P41161 1-510). Conditions: protein: recombinant; tags: N-terminal GST; dsDNA, one strand shown. An outline of the steps:
as §1

The target in another experiment is HSF1 (Homo sapiens, UniProt Q00613 1-529). Conditions: protein: recombinant; tags: N-terminal GST; chain copies: 3; dsDNA, one strand shown. A digest of the protocol: as §1
HSF1, sequence (Q00613 whole entry): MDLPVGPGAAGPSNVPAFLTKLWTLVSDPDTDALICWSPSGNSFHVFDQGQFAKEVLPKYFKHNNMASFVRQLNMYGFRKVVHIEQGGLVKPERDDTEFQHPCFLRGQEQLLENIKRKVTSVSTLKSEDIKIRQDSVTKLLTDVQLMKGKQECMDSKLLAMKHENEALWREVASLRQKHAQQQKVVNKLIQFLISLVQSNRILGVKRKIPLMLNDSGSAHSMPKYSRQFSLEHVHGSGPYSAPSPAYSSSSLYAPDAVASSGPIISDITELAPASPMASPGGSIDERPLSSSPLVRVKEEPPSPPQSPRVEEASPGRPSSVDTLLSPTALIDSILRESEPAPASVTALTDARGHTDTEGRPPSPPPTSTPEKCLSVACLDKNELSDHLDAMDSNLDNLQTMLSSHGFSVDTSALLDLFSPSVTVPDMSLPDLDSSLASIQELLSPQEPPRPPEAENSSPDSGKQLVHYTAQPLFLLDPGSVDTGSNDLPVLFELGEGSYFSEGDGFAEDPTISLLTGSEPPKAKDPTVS
The target of another experiment is T6, SPIC (Homo sapiens, UniProt Q8N5J4 1-248).
T6 sequence: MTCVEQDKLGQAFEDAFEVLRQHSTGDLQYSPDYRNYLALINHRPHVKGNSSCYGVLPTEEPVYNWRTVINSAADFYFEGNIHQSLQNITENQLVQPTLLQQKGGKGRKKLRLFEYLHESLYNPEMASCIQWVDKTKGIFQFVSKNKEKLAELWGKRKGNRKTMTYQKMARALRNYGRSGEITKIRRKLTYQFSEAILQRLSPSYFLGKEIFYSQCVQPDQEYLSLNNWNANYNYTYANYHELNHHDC
The note with it: protein: recombinant; tags: N-terminal GST; dsDNA, one strand shown. A digest of the protocol: as §1

The target of another experiment is ELF4 (Homo sapiens, UniProt Q99607 1-663). The note with it: protein: recombinant; tags: N-terminal GST; dsDNA, one strand shown. An outline of the steps:
as §1

In the next experiment the target is T7, ELK4 (Homo sapiens, UniProt P28324-2 1-405).
T7 sequence: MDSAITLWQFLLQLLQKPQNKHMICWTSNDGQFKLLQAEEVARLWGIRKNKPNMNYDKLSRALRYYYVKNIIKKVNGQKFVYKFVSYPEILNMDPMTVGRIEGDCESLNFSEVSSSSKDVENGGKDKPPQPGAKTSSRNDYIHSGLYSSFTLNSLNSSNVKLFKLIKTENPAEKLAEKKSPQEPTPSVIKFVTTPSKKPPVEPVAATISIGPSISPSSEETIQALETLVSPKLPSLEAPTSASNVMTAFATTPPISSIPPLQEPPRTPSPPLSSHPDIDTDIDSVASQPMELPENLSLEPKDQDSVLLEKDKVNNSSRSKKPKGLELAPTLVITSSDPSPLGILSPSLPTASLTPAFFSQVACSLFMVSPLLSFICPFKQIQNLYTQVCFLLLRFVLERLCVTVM
Conditions: protein: recombinant; tags: N-terminal GST; dsDNA, one strand shown. An outline of the steps:
as §1

In the next experiment the target is T8, ETV2 (Homo sapiens, UniProt O00321 1-342).
T8 sequence: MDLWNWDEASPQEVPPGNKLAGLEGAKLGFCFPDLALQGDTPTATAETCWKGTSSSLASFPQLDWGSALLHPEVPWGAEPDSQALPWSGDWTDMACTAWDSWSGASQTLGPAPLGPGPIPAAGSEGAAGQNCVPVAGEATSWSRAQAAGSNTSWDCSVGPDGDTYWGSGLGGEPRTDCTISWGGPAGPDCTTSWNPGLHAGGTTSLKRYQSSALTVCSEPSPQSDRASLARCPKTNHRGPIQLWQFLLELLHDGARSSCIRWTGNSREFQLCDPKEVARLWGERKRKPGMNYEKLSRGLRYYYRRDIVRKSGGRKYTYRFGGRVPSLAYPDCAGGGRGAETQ
Conditions: protein: recombinant; tags: N-terminal GST; dsDNA, one strand shown. A digest of the protocol: as §1

The next experiment has as its target T9, ELF3 (Homo sapiens, UniProt P78545 1-371).
T9 sequence: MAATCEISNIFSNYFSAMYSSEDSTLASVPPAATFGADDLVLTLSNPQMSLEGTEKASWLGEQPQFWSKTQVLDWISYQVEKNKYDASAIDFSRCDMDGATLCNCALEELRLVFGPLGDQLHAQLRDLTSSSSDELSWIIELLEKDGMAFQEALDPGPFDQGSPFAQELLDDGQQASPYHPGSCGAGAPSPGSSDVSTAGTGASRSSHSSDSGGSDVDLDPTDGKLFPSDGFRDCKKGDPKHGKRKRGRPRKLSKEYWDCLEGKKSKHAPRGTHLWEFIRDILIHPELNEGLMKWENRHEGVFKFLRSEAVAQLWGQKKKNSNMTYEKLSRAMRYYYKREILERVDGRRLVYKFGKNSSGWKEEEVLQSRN
The note with it: protein: recombinant; tags: N-terminal GST; dsDNA, one strand shown. An outline of the steps:
as §1

The next experiment concerns the target CRX (Homo sapiens, UniProt O43186 1-299). Conditions: protein: recombinant; tags: N-terminal GST; dsDNA, one strand shown. A digest of the protocol: as §1
In the next experiment the target is ETV1 (Homo sapiens, UniProt P50549 1-477). The note with it: protein: recombinant; tags: N-terminal GST; dsDNA, one strand shown. A digest of the protocol:
as §1

ETV1, sequence (P50549 whole entry): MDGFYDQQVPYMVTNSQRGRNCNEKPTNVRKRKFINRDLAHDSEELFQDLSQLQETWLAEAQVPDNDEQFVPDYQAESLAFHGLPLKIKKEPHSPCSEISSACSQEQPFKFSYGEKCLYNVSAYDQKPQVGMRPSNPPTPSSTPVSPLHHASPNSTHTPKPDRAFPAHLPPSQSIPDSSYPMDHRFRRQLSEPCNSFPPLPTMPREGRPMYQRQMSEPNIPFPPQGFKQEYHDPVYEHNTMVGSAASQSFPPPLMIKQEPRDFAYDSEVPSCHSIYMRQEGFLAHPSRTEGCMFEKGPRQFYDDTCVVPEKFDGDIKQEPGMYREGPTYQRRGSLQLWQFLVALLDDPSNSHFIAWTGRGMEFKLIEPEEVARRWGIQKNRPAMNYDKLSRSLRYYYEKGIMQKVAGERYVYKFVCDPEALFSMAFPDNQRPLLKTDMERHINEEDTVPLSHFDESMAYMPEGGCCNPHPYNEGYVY
ETV5, sequence (P41161 whole entry): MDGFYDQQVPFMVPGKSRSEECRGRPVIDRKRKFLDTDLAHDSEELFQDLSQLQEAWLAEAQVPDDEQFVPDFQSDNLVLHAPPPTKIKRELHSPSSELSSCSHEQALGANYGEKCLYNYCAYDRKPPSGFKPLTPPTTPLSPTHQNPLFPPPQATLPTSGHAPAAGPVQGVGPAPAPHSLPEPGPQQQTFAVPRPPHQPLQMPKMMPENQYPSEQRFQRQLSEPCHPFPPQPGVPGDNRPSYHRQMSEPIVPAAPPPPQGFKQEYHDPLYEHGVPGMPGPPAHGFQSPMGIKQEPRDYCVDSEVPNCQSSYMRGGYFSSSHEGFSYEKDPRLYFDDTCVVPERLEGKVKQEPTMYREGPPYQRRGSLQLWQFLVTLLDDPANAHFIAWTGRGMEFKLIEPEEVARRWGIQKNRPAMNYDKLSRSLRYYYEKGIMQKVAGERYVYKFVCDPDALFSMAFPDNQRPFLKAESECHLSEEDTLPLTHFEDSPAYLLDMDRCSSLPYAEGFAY
ELF4, sequence (Q99607 whole entry): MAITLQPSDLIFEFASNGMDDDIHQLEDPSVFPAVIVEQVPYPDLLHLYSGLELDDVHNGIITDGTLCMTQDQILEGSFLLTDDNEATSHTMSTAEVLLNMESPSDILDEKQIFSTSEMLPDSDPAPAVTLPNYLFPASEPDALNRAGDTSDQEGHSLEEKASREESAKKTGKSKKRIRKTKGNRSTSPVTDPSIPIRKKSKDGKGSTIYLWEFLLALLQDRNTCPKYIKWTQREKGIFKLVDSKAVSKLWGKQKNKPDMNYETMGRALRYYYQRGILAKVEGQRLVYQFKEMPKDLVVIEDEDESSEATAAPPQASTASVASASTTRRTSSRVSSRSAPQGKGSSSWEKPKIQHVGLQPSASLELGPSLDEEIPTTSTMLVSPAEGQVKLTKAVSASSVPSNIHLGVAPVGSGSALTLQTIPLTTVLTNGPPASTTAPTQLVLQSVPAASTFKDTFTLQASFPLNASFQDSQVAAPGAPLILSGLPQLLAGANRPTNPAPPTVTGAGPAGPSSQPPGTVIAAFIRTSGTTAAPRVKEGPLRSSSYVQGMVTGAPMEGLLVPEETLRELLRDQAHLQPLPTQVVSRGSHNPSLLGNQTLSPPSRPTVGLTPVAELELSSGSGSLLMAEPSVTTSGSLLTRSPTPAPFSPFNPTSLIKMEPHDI
ELF1, sequence (P32519 whole entry): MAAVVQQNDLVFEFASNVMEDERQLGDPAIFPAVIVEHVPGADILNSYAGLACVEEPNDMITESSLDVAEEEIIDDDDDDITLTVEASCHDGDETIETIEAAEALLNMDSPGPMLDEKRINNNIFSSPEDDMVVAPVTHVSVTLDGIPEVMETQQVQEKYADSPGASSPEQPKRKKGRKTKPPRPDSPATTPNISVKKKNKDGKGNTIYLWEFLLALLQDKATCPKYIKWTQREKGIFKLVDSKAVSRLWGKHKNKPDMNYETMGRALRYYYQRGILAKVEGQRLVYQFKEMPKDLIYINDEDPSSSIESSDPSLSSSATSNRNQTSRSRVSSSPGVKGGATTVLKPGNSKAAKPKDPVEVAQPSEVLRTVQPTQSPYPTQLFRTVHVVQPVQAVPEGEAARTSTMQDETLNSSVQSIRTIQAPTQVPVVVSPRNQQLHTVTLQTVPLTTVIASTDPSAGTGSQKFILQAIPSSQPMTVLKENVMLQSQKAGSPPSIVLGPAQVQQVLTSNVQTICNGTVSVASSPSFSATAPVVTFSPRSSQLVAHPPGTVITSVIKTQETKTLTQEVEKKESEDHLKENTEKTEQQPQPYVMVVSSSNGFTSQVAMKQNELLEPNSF
CRX, sequence (O43186 whole entry): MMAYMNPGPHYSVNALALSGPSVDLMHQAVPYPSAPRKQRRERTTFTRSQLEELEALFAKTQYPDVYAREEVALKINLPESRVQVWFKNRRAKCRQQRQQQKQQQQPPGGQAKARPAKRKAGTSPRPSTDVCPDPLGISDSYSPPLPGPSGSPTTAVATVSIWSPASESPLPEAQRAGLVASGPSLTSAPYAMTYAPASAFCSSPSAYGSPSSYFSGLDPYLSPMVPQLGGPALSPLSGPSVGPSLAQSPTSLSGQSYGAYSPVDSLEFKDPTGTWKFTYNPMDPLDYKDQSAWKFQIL

For the sequence GTGGCT, the binding signal with FLI1 was 1.23 fold enrichment (6-mer frequency, TF over GST control); in the experiment with GABPA, 1.27 fold enrichment (6-mer frequency, TF over GST control); with ERG it was 1.19 fold enrichment (6-mer frequency, TF over GST control); in the experiment with ELF1 it was 1.11 fold enrichment (6-mer frequency, TF over GST control); with EHF it was 1.22 fold enrichment (6-mer frequency, TF over GST control); with SPI1, 1.3 fold enrichment (6-mer frequency, TF over GST control). Moreover, the binding signal in the experiment with SPIB is 1.18 fold enrichment (6-mer frequency, TF over GST control); with FEV, 1.19 fold enrichment (6-mer frequency, TF over GST control); with ETV5, 1.13 fold enrichment (6-mer frequency, TF over GST control); with HSF1, 1.05 fold enrichment (6-mer frequency, TF over GST control); with SPIC, 1.23 fold enrichment (6-mer frequency, TF over GST control); with ELF4 it was 1.1 fold enrichment (6-mer frequency, TF over GST control). Besides, the binding signal with ELK4 is 1.31 fold enrichment (6-mer frequency, TF over GST control); with ETV2, 1.17 fold enrichment (6-mer frequency, TF over GST control); in the experiment with ELF3, 1.26 fold enrichment (6-mer frequency, TF over GST control); with CRX, 1.18 fold enrichment (6-mer frequency, TF over GST control); with ETV1 it was 1.19 fold enrichment (6-mer frequency, TF over GST control).

These data come from publication PMC7862700, “An all-to-all approach to the identification of sequence-specific readers for epigenetic DNA modifications on cytosine”.
